Test results published in PubChem BioAssay (Tox21).
Inconclusive results are not listed. Activity calls are given as the source filed them. Unless noted, the call rests on the fitted dose curve; in most records, active means well fitted curve in the direction sought with a large enough effect in the repeat runs; inconclusive means weak or mixed curves; inactive means no such curve, though single readings can be large; an effect the other way counts as inactive or inconclusive.

What was measured:
[1] = qHTS assay to identify small molecule that activate the aryl hydrocarbon receptor (AhR) signaling pathway - cell viability counter screen (AID 743086);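 further: HepG2 liver cells carrying the AhR DRE luciferase reporter; series mostly up to about 70 µM; nearly all actives have a fitted effect of over 45% in size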
Procedure, shortened: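 HepG2-AhR-luc (HG2L7.5c1) cells, 4000/well, treated 24 h at 37 C with compound; viability measured as CellTiter-Fluor fluorescence after 30 min in the same wells as the luciferase read.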

[2] = biological target: Peroxisome proliferator-activated receptor gamma (Homo sapiens) (UniProt P37231); assay: qHTS assay to identify small molecule agonists of the peroxisome proliferator-activated receptor gamma (PPARg) signaling pathway (AID 743094; active means well fitted activation curve with a large enough effect in the signal ratio in the repeat runs, not every such curve was filed as active; the % refers to the signal ratio)
Chain of Peroxisome proliferator-activated receptor gamma (Homo sapiens) (P37231 whole entry, looked up): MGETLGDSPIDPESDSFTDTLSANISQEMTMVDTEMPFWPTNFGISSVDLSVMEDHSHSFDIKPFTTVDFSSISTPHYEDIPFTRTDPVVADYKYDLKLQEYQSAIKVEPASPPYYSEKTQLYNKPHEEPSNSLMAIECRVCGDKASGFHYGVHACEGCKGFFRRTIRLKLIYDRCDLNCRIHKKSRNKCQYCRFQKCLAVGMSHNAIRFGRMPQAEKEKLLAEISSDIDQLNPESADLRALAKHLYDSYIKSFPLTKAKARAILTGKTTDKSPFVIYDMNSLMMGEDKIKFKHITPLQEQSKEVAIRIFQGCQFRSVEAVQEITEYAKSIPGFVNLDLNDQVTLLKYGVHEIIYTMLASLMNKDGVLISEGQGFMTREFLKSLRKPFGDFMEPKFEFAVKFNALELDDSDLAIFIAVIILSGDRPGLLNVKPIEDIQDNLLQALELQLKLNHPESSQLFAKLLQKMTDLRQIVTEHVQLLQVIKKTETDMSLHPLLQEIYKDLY
Procedure, shortened: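 GeneBLAzer PPARg UAS-bla HEK293H cells carrying a stably integrated beta-lactamase reporter were pre-incubated 5 h at 37C, then exposed to compounds in DMSO for 17 h at 37C; LiveBLAzer B/G FRET substrate was added for 1 h at room temperature and fluorescence read.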

[3] = qHTS assay to identify small molecule antagonists of the peroxisome proliferator-activated receptor gamma (PPARg) signaling pathway - cell viability counter screen (AID 743194); further: nearly all actives have a fitted effect of over 55% in size
Procedure, shortened: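 Cytotoxicity counter screen in PPARg-bla HEK293H cells, same wells as reporter assay. Compounds plus 50 nM rosiglitazone (final) for 17 h at 37 C, then viability read by CellTiter-Glo luminescence.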

[4] = qHTS assay for small molecule agonists of the antioxidant response element (ARE) signaling pathway - cell viability counter screen (AID 743203; calls by dose curve; further: nearly all actives have a fitted effect of over 55% in size)
Procedure, shortened: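 CellSensor ARE-bla HepG2 cells, 2,000 per well, rested 5 hrs at 37C/5% CO2, then exposed to compound in DMSO for 16 hrs; viability read as CellTiter-Glo luminescence after 30 min at room temperature, in the reporter wells.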

[5] = qHTS assay for small molecule activators of the heat shock response signaling pathway - cell viability counter screen (AID 743209); further: nearly all actives have a fitted effect of over 50% in size
Procedure, shortened: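 CellSensor HSE-bla HeLa cells, plated overnight at 37 C/5% CO2, were exposed to compounds in DMSO for 5 h at 37 C. Viability was then read in the same wells by CellTiter-Glo luminescence after 30 min at room temperature.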

[6] = qHTS assay for small molecule activators of the heat shock response signaling pathway (AID 743210; active means well fitted activation curve with a large enough effect in the signal ratio in the repeat runs, with a control signal flat, not every such curve was filed as active; the % refers to the signal ratio;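 further: HeLa cells with beta-lactamase reporter driven by heat shock elements; series mostly up to about 63 µM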)
Procedure, shortened: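 Quantitative high-throughput format using an engineered HeLa line in which heat shock response elements drive beta-lactamase; after 5 h with compound, cells received a B/G FRET substrate and fluorescence was read.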

[7] = qHTS assay to identify small molecule agonists of the peroxisome proliferator-activated receptor delta (PPARd) signaling pathway - cell viability counter screen (AID 743211); further: nearly all actives have a fitted effect of over 55% in size
Procedure, shortened: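 PPARd-bla HEK293H cells (UAS-beta-lactamase reporter) were treated with compounds for 17 h at 37 C. Viability was then read in the same wells by CellTiter-Glo luminescence after 30 min at room temperature.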

[8] = biological target: Peroxisome proliferator-activated receptor delta (Homo sapiens) (UniProt Q03181); assay: qHTS assay to identify small molecule agonists of the peroxisome proliferator-activated receptor delta (PPARd) signaling pathway (AID 743212; calls by dose curve)
Chain of Peroxisome proliferator-activated receptor delta (Homo sapiens) (Q03181 whole entry, looked up): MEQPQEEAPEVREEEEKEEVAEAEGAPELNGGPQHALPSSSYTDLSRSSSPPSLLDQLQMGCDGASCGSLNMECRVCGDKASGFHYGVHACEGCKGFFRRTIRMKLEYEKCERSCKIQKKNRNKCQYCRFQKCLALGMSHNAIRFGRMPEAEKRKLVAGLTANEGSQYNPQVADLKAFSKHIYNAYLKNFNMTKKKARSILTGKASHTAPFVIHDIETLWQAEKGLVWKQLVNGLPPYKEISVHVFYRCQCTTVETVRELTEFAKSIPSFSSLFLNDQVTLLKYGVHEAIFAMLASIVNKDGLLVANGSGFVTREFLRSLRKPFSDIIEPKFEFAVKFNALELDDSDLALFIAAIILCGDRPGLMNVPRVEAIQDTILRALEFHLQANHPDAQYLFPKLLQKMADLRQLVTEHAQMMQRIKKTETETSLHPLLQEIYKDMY
Procedure, shortened: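 Quantitative high-throughput agonist screen in a HEK293H beta-lactamase reporter line under UAS control. Compounds in DMSO, at 37 C. Fluorescence read after 2 h with FRET substrate at room temperature.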

[9] = qHTS assay to identify small molecule antagonists of the peroxisome proliferator-activated receptor delta (PPARd) signaling pathway - cell viability counter screen (AID 743213); further: nearly all actives have a fitted effect of over 50% in size
Procedure, shortened: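 Cytotoxicity counter screen: CellTiter-Glo luminescence read 30 min after addition, in the same wells as the reporter assay. There, PPARd UAS-bla HEK293H cells (3000/well) were treated 17 h at 37 C with compound and 300 nM L165041.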

[10] = biological target: Peroxisome proliferator-activated receptor delta (Homo sapiens) (UniProt Q03181); assay: qHTS assay to identify small molecule antagonists of the peroxisome proliferator-activated receptor delta (PPARd) signaling pathway (AID 743215; active means well fitted inhibition curve with a large enough effect in the signal ratio in the repeat runs, not every such curve was filed as active; the % refers to the signal ratio;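 further: cells stimulated with agonist L165041 at 300 nM final during compound exposure; series mostly up to about 62 µM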)
Procedure, shortened: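 PPARd UAS-bla HEK293H cells were pre-incubated 5 h at 37 C, then given test compounds in DMSO plus agonist L165041 (300 nM final). After 17 h at 37 C, beta-lactamase FRET substrate was added; fluorescence read after 2 h at room temperature.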

[11] = qHTS assay to identify small molecule agonists of the farnesoid-X-receptor (FXR) signaling pathway - cell viability counter screen (AID 743218); further: nearly all actives have a fitted effect of over 45% in size
Procedure, shortened: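 FXR-UAS-bla HEK 293T cells, plated 5 h at 37 C, were exposed to compounds for 16 h at 37 C. CellTiter-Glo was then added to the same wells as the bla readout; luminescence read after 30 min at room temperature.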

[12] = qHTS assay to identify small molecule antagonists of the farnesoid-X-receptor (FXR) signaling pathway - cell viability counter screen (AID 743221; active means well fitted cell-killing curve with a large enough effect in the repeat runs, not every such curve was filed as active; further: nearly all actives have a fitted effect of over 50% in size)
Procedure, shortened: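 FXR-UAS-bla HEK 293T cells were treated with test compounds plus chenodeoxycholic acid (50 uM final) for 16 h at 37 C. Cell viability in the same wells was then read as CellTiter-Glo luminescence after 30 min at room temperature.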

[13] = qHTS assay to identify small molecule agonists of the vitamin D receptor (VDR) signaling pathway - cell viability counter screen (AID 743224); further: series mostly up to about 63 µM; nearly all actives have a fitted effect of over 50% in size
Procedure, shortened: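 VDR-bla cells were preincubated 4 h at 37C/5% CO2, then exposed to compounds for 16 h. After the 2 h room-temperature bla FRET read, CellTiter-Glo was added to the same wells and luminescence read after 30 min.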

[14] = biological target: Peroxisome proliferator-activated receptor gamma (Homo sapiens) (UniProt P37231); assay: qHTS assay to identify small molecule antagonists of the peroxisome proliferator-activated receptor gamma (PPARg) signaling pathway (AID 743191; calls by dose curve; further: series mostly up to about 63 µM; nearly all actives have a fitted effect of over 30% in size)
Procedure, shortened: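 GeneBLAzer PPARg UAS-bla HEK293H cells, 5 h post-plating, exposed to compounds 17 h at 37C. LiveBLAzer B/G FRET substrate added for 1 h at room temperature; beta-lactamase reporter read by fluorescence intensity.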

[15] = qHTS assay for small molecule agonists of the antioxidant response element (ARE) signaling pathway (AID 743202; active means well fitted activation curve with a large enough effect in the signal ratio in the repeat runs, not every such curve was filed as active; the % refers to the signal ratio; further: potency means the concentration at half of the fitted maximal effect)
Procedure, shortened: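 Agonist mode reporter screen: HepG2 cells with ARE-controlled beta-lactamase are incubated with test compounds for 16 h at 37 C, and beta-lactamase activity is measured as fluorescence of cleaved B/G FRET substrate.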

[16] = biological target: Bile acid receptor (Homo sapiens) (UniProt Q96RI1); assay: qHTS assay to identify small molecule antagonists of the farnesoid-X-receptor (FXR) signaling pathway (AID 743217; active means well fitted inhibition curve with a large enough effect in the signal ratio in the repeat runs, not every such curve was filed as active; the % refers to the signal ratio)
Chain of Bile acid receptor (Homo sapiens) (Q96RI1 whole entry, looked up): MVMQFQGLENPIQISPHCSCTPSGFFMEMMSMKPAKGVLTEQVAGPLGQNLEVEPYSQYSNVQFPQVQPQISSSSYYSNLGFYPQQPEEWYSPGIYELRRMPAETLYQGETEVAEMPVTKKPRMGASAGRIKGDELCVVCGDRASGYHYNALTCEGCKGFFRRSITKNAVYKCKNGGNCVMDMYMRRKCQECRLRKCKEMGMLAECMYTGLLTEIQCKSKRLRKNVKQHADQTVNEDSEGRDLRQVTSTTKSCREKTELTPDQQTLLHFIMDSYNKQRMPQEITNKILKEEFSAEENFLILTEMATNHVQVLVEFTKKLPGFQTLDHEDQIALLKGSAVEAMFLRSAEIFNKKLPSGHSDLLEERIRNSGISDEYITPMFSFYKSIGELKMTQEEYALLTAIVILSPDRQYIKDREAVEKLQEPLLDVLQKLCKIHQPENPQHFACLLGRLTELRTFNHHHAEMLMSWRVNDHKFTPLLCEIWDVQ
Procedure, shortened: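 FXR-UAS-bla HEK 293T cells pre-incubated 5 h at 37 °C, then exposed to compounds with chenodeoxycholic acid (50 uM final) for 16 h at 37 °C. Beta-lactamase reporter read by LiveBLAzer B/G FRET substrate fluorescence after 2 h at room temperature.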

[17] = biological target: Bile acid receptor (Homo sapiens) (UniProt Q96RI1); assay: qHTS assay to identify small molecule agonists of the farnesoid-X-receptor (FXR) signaling pathway (AID 743220; active means well fitted activation curve with a large enough effect in the signal ratio in the repeat runs, not every such curve was filed as active; the % refers to the signal ratio)
Procedure, shortened: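 Beta-lactamase reporter under UAS control in GeneBLAzer FXR HEK 293T cells (5000/well) measured with LiveBLAzer FRET substrate after 2 h at room temperature. Compound exposure lasted 16 h at 37C.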

[18] = biological target: Vitamin D3 receptor (Homo sapiens) (UniProt P11473); assay: qHTS assay to identify small molecule agonists of the vitamin D receptor (VDR) signaling pathway (AID 743222; calls by dose curve)
Chain of Vitamin D3 receptor (Homo sapiens) (P11473 whole entry, looked up): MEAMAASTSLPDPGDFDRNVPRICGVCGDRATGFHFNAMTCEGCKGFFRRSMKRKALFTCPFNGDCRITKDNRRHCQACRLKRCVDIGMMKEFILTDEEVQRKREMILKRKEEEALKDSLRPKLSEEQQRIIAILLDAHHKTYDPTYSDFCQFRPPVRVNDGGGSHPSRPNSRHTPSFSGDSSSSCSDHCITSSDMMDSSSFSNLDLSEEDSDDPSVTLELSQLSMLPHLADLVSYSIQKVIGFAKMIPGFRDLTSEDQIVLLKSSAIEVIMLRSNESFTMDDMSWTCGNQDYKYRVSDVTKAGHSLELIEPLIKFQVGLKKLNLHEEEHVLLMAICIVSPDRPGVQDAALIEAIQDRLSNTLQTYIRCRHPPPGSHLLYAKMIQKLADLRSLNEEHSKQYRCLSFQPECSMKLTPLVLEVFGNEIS
Procedure, shortened: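 VDR-bla cells were plated 4 h at 37C/5% CO2, then exposed to compounds in DMSO for 16 h. After LiveBLAzer B/G FRET substrate addition and 2 h at room temperature, beta-lactamase reporter fluorescence was read.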

[19] = biological target: Vitamin D3 receptor (Homo sapiens) (UniProt P11473); assay: qHTS assay to identify small molecule antagonists of the vitamin D receptor (VDR) signaling pathway (AID 743223; active means well fitted inhibition curve with a large enough effect in the signal ratio in the repeat runs, not every such curve was filed as active; the % refers to the signal ratio)
Procedure, shortened: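 VDR-bla cells were plated, incubated 4 h at 37C, then given compound and 1alpha,25-dihydroxyvitamin D3 (3 nM final). After 16 h at 37C, LiveBLAzer B/G FRET substrate was added for 2 h at room temperature and fluorescence read.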

Measured: Potency

C=COCCCCO
inactive: [1] | [2] | [3] | [4] | [5] | [6] | [7] | [8] | [9] | [10] | [11] | [12] | [13]

CCNC(=O)C(C)OC(=O)Nc1ccccc1 (configuration not stated)
inactive: [1] | [2] | [14] | [15] | [4] | [5] | [6] | [7] | [9] | [16] | [11] | [17] | [12] | [18] | [13]

CC(=O)OC/C=C(/C)CCC=C(C)C
inactive: [1] | [2] | [3] | [15] | [4] | [5] | [6] | [8] | [9] | [10] | [11] | [12] | [13]

CCOC(=O)c1ccc(N(C)C)cc1
inactive: [1] | [2] | [3] | [4] | [5] | [8] | [9] | [10] | [11] | [12] | [18] | [19] | [13]

N#Cc1ccccc1C#N
inactive: [1] | [2] | [3] | [15] | [4] | [5] | [6] | [7] | [8] | [9] | [10] | [11] | [12] | [19] | [13]

CC(C)(C)C(=O)CCc1ccc(Cl)cc1
inactive: [1] | [2] | [3] | [15] | [4] | [6] | [7] | [8] | [9] | [10] | [11] | [18] | [19] | [13]

NNC(=O)OCc1ccccc1
inactive: [1] | [2] | [3] | [4] | [5] | [7] | [8] | [9] | [10] | [11] | [12] | [19] | [13]

Cc1cc(C)c(C)c(C)c1
inactive: [1] | [2] | [3] | [15] | [4] | [5] | [7] | [8] | [9] | [10] | [16] | [11] | [17] | [12] | [18] | [19] | [13]

CC(=O)SC[C@@H](C)C(=O)N1CCC[C@H]1C(=O)N[C@@H](Cc1ccccc1)C(=O)O
inactive: [1] | [2] | [14] | [15] | [4] | [5] | [6] | [7] | [8] | [9] | [10] | [16] | [11] | [17] | [12] | [18] | [13]

O=S(=O)(O)c1cc(I)c(O)c2ncccc12
inactive: [1] | [2] | [14] | [3] | [4] | [6] | [7] | [8] | [9] | [10] | [11] | [13]

C[C@@H](CN1CC(=O)NC(=O)C1)N1CC(=O)NC(=O)C1
inactive: [1] | [2] | [3] | [4] | [6] | [7] | [8] | [9] | [10] | [11] | [12] | [19] | [13]

COc1cnc(NS(=O)(=O)c2ccc(N)cc2)nc1
inactive: [1] | [2] | [3] | [15] | [4] | [9] | [12] | [13]

CN(C)CCC[C@@]1(c2ccc(F)cc2)OCc2cc(C#N)ccc21
inactive: [1] | [2] | [3] | [4] | [5] | [6] | [7] | [8] | [9] | [10] | [11] | [12] | [18] | [13]

O=C(O)COc1ccc2ccccc2c1
inactive: [1] | [2] | [14] | [4] | [6] | [7] | [9] | [16] | [11] | [17] | [18] | [19] | [13]

C/C(Cl)=C/CCl
inactive: [1] | [2] | [14] | [4] | [5] | [6] | [7] | [8] | [10] | [16] | [11] | [17] | [12] | [13]
active: [15] 31.2 µM

CSC(=O)c1cccc2nnsc12
inactive: [1] | [2] | [14] | [3] | [15] | [4] | [6] | [7] | [8] | [10] | [12] | [18] | [13]

C[C@]12C=CC(=O)C=C1[C@@H](F)C[C@@H]1[C@@H]2[C@@H](O)C[C@@]2(C)[C@H]1CC[C@]2(O)C(=O)CO
inactive: [1] | [2] | [14] | [15] | [4] | [6] | [7] | [8] | [10] | [11] | [12] | [18] | [19] | [13]
